# High-throughput results as filed in PubChem BioAssay.
# ATXN2 expr inh – Primary qHTS for Inhibitors of ATXN expression; hit rate 0.72% among 360,000; HEK-293 ATXN2-luciferase reporter, luminescence, 24 h; AID 1745845, 2022; Potency, µM (doses to about 57 µM), inactives show top-dose activity change, negative = inhibition, usual class: inhibitors; note: potency is the fitted concentration of half-maximal effect; % is set by controls: 0 for no effect and ±100 for the full control effect; nearly all actives have a fitted effect of over 55% in size
#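 qHTS (up to 57 uM final) was run with 24 h compound exposure of reporter cells at 37 °C. Each well was multiplexed: SteadyGlo luminescence measured ATXN2-luciferase expression after a fluorogenic Gly-Phe-AFC viability readout (25 uM final).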
# ATXN viability – Viability Counterscreen for Primary qHTS for Inhibitors of ATXN expression; AID 651635, 2014; hit rate 0.49% among 400,000; S2 cells (HEK-293 line with an ATXN2-luciferase reporter) viability, CellTiter-Fluor protease fluorescence, 24 h; Potency, µM (titrated, usually from 56.7 µM), most hits filed as cytotoxic; note: potency is the fitted concentration of half-maximal effect; nearly all actives have a fitted effect of over 40% in size
# LDHA inh – qHTS assay for inhibitors of human lactate dehydrogenase. L-lactate dehydrogenase A chain (Homo sapiens), P00338. purified LDHA, NADH/diaphorase-resazurin fluorescence; hits give low values. activity change, % (values are at about 110 or 230 µM). hit rate 0.15% among 480,000; in the data active = activity change below about -30%; inconclusive = mostly about -25% to -30%;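 note: plate controls were DMSO wells for no effect and wells without enzyme for full effect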
#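 Resorufin fluorescence (ex540/em590), read at 0 and 20 min after diaphorase/resazurin addition, reports the NADH left after a 5 min room-temperature reaction of 2 nM human LDH5 with 0.06 mM NADH and 0.2 mM pyruvate.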
# HepG2 viability – qHTS for Inhibitors of TGF-b: Cytotox Counterscreen; hit rate 0.76% among 410,000; Potency, µM (doses to about 46.1 µM), without a hit: top-dose activity change, negative = cytotoxicity, usual class: cytotoxic; HepG2 CAGA-GFP viability, ATP luminescence, 18 h; note: potency is the fitted concentration of half-maximal effect
#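 HepG2 CAGA-GFP cells (1000/well, DMEM with 1% FBS) received compound, then TGF-beta at 500 pg/mL final, and were incubated 18 hours at 37 degrees C. Viability was read by CellTiter-Glo luminescence. Media-only wells were set as complete cell-killing and DMSO as no toxicity.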
# IDH1 R132H inh – qHTS for Inhibitors of mutant isocitrate dehydrogenase 1 (IDH1): qHTS | Isocitrate dehydrogenase [NADP] cytoplasmic (Homo sapiens), O75874 | IDH1-R132H enzyme, NADPH consumption, diaphorase/resazurin fluorescence | Potency, µM (highest dose often 76.6 µM), without a hit: at the highest dose activity change, negative = inhibition, usual class: inhibitors | hit rate 0.093% among 390,000; note: potency is the fitted concentration of half-maximal effect; % is set by controls: 0 for no effect and ±100 for the full control effect; nearly all actives have a fitted effect of over 65% in size
# Target sequence (O75874 whole entry R132H, stated change not applied): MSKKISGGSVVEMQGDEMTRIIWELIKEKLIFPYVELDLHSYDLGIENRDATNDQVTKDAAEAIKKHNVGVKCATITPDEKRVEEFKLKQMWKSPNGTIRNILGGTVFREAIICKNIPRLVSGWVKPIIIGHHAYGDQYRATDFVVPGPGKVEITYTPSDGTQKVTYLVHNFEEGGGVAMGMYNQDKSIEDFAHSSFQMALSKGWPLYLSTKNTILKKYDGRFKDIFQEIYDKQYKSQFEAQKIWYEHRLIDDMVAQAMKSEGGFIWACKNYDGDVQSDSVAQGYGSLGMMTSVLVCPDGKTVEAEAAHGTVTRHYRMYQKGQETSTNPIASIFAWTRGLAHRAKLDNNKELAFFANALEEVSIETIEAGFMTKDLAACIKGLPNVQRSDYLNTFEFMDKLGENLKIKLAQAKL
#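 IDH1-R132H (0.5 ug/mL) preincubated 30 min with compound, then NADPH (0.016 mM) and alpha-KG (2 mM) added; 80 min at RT, pH 7.5. Remaining NADPH coupled via diaphorase/resazurin to fluorescence (540/590 nm); concentration-response curves normalized to no-enzyme control.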
# TGFb SMAD3 inh – qHTS for Inhibitors of TGF-b. HepG2 CAGA-GFP TGF-b/SMAD3 reporter, GFP fluorescence, 18 h; TGF-beta stimulated, 500 pg/mL final. Potency, µM (top dose mostly 46.1 µM), for inactives: at the top dose activity, negative = inhibition, usual class: inhibitors. hit rate 1.2% among 410,000. AID 588855, 2011; note: potency is the fitted concentration of half-maximal effect; % is set by controls: 0 for no effect and ±100 for the full control effect; nearly all actives have a fitted effect of over 65% in size
#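 Smad-responsive CAGA-GFP expression was quantified in HEPG2 cells exposed to compounds and 500 pg/mL final TGF-beta for 18 h at 37 degrees C; unstimulated wells defined full inhibition.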
# Active calls of the source: *; i = inactive; u = inconclusive; x = no result shown; ! = a repeat was not active. Rows were chosen to be rich in hits. Some 2.2% of all compounds tested hit in one or more screens of this group. Unless noted, calls come from the whole dose curve; as a rule, active = well fitted curve in the direction sought with a large enough effect; inconclusive = small, poorly fitted or top-dose-only effect, or another doubt; inactive = no such curve, though single readings can be large; an effect the other way counts as inactive or inconclusive.
SMILES,ATXN2 expr inh,ATXN viability,LDHA inh,HepG2 viability,IDH1 R132H inh,TGFb SMAD3 inh
Cc1c(NC(=O)Cn2cc([N+](=O)[O-])cn2)c(=O)n(-c2ccccc2)n1C,-23%,u,-7,3%,-2%,3%
Cc1ccc(S(=O)(=O)n2cccc2/C=C/[N+](=O)[O-])cc1,x,u,4,13µM*,-3%,14µM*
COc1cc(Cl)c(C)cc1Nc1c2c(nc3ccccc13)CCC2,u,14µM*,3,11µM*,8%,16µM*
CN1CCN(c2ccc(C(=O)NC3CCCCC3)cc2[N+](=O)[O-])CC1,x,i,1,0%,10%,6%
CC(C)Oc1ccc(C(=O)N2CCC(CCC(=O)NC3CC3)CC2)cc1,x,i,-11,-9%,-1%,7%
NCCc1c(-c2ccccc2)n(-c2ccccc2)c2ccccc12,28µM*,u,-5,20µM*,2%,u
Cc1nn(CC(O)CN2c3ccccc3Sc3ccccc32)c(C)c1Br (configuration not stated),0%,i,2,-121%,2%,13µM*
CC1(C)C2CC=C(/C=N/NC(=O)c3ccccc3Br)C1C2 (configuration not stated),x,i,-12,3%,4%,-4%
CCc1nc2ccc(C(=O)Nc3ccc(C(=O)N(C)C)cc3)cn2c1N(C)CCCc1ccccc1,u,28µM*,0,-20%,x,-6%
FC(F)(F)c1cc(CCN2CCNC[C@@H]2c2ccccc2)cc(C(F)(F)F)c1,u,35µM*,3,-86%,6%,u
O=C(Cc1ccc(Cl)cc1)c1c[nH]c(C(=O)NCc2cccnc2)c1,x,2.5µM*,-1,7%,0%,-28%
Cc1ccc2c(c1)C1CN(C)CCC1N2C(=O)COc1ccccc1F (configuration not stated),-3%,i,-10,-11%,-2%,0%
CCCCCCN1C[C@H](n2cc(C3CC3)nn2)[C@@H](O)C[C@@H]1c1ccc(C)cc1,u,x,3,16µM*,-5%,14µM*
Cc1ccc(-c2nnc(CSc3nnc(COc4cccc5ccccc45)n3-c3ccccc3)o2)cc1,u,u,-3,27%,3%,13µM*
O=C(NCCc1ccccc1)c1nc(-c2ccc3cc[nH]c3c2)no1,x,x,11,x,x,x
N#CCCN(Cc1cccnc1)CN1C(=O)c2ccccc2C1=O,x,i,-3,-1%,8%,-3%
O=C1C=C(NCCc2cc(Br)c(O)c(Br)c2)C(=O)c2ncccc21,9.5µM*,u,37,7.1µM*,15%,u
COc1ccccc1NS(=O)(=O)c1ccc(C(=O)NCC(c2ccc(F)cc2)N2CCOCC2)cc1 (configuration not stated),x,i,-11,1%,-3%,16%
CCCS(=O)(=O)N1CCn2c(nc3ccccc32)C1,20%,i,-5,-7%,9%,-3%
COc1ccc2c(c1)CCc1c(C(=O)NCc3cccnc3)noc1-2,21%,i,6,1%,3%,-6%
Cc1ccc(NC(=O)/C=C/c2ccc(S(=O)(=O)N3CCOCC3)cc2)cc1S(=O)(=O)N(C)C,28µM*,u,3,-2%,4%,-1%
Cc1ccsc1CN(C(=O)COc1ccccc1Cl)C1CCS(=O)(=O)C1 (configuration not stated),x,x,-5,3%,x,x
Cc1ccc2c(CC(=O)OCc3cc(=O)n4c(n3)sc3ccccc34)coc2c1,1%,i,0,6%,4%,0%
N#Cc1c(SCC(=O)NCCc2ccccc2)nc(N2CCOCC2)c2c1CCCC2,x,x,-31*,x,x,x
Cc1cc(C)cc(NC(=O)CNC(c2ccccc2)c2ccccc2)c1,-34%,i,4,1%,0%,-29%
SMILES,ATXN2 expr inh,ATXN viability,LDHA inh,HepG2 viability,IDH1 R132H inh,TGFb SMAD3 inh
Cc1ccc(S(=O)CCNC(=O)Cc2ccccc2)cc1 (configuration not stated),0%,i,-3,10%,0%,4%
CCS(=O)(=O)c1ncc(Cl)c(C(=O)N2CCN(c3ccc(OC)cc3)CC2)n1,x,x,5,11µM*,x,x
CCc1ccc(-n2nc3cc(C)c(NC(=O)c4cc(OC)cc(OC)c4)cc3n2)cc1,17%,i,-6,-4%,17%,1%
COc1ccc(C(CCNCc2ccc(OC(C)C)cc2)c2ccccc2OC)cc1 (configuration not stated),x,14µM*,0,11µM*,-2%,14µM*
COc1ccc(OC(C)C(=O)N(C)Cc2nc(-c3ccc(C)cc3)no2)cc1 (configuration not stated),2%,x,-1,-21%,2%,-20%
Cc1nnsc1-c1onc(C)c1C(=O)Nc1cc(Cl)cc(Cl)c1,x,u,-4,-60%,7%,16µM*
COc1ccc2c(c1)C(SCC(=O)NCCc1ccc(Cl)cc1)CC(C)(C)O2 (configuration not stated),28µM*,u,4,-30%,0%,u
CC(C)(CC(=O)NCc1ccc(Cl)cc1Cl)CC1=NS(=O)(=O)c2ccccc2N1,25µM*,i,0,-51%,9%,u
O=C1CN(C(=O)OCc2ccccc2)c2ccccc2N1,69%,u,-5,-7%,-1%,0%
CCN(CC)CCSc1nc2c([nH]1)c(=S)n(C)c(=O)n2C,8%,i,5,3%,3%,0%
Cc1nnc(N/N=C/c2cccc(OCc3ccc(Cl)c(Cl)c3)c2)n1N,11%,u,48,-104%,23%,22µM*
CC(C)CC(OC(=O)c1nsc(Cl)c1Cl)C(=O)NC1CCCC1 (configuration not stated),-16%,i,-6,3%,3%,-25%
NC(N)=N/N=C/c1ccc(OCc2ccc(Cl)cc2)cc1,u,32µM*,-2,10µM*,7%,u
Cc1nnc(SCc2nc(N)nc(Nc3ccccc3)n2)s1,36%,i,-8,1%,7%,2%
COCCCC/C(=N\OCCN)c1ccc(C(F)(F)F)cc1,16µM*!,u,-1,-41%,11%,2%
O=C1C(=Cc2cccc(O)c2O)SC(=S)N1CCCN1CCOCC1,x,u,7,-3%,-11%,3%
Cc1c(Cl)cccc1NC(=O)CCCn1nc(C)c2sc3ccccc3c2c1=O,x,x,-3,3%,11%,11%
CCCCCCSc1cc(-c2nc3cc(C)ccn3c2NCCCC)ccc1OC,u,x,-1,-50%,3%,u
COC(=O)c1ccc2[nH]cc(CCO)c2c1,-20%,i,-8,3%,8%,5%
O=[N+]([O-])c1ccc(/C=[N+](\[O-])[C@@H]2CCCC[C@@H]2/[N+]([O-])=C/c2ccc([N+](=O)[O-])o2)o1,u,x,6,-53%,2%,7.1µM*
CCCCOc1ccc(/C=N/NC(=S)Nc2cc(C)ccc2C)cc1,x,x,0,-2%,-5%,-14%
